Data reported in the supplement of paper PMC3334620.
Over roughly 33,000 sequences, “E-score (-0.5 to 0.5)” has its median near -0.053; the highest 2% begin near 0.37. Only a selection was taken, and the highest values are over-represented in it overall.

Biological target: Hap1 (UniProt P0CE41)
Assay: PBM E-score (8-mer binding enrichment) (E-score (-0.5 to 0.5)); higher = stronger / more preferred TF binding
Settings: protein concentration: 200 nM; construct: GST-DNA-binding domain
Procedure: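 Universal 'all 10-mer' protein binding microarrays (Agilent AMADID 015681) probed with GST-tagged S. cerevisiae TFs (full-length or DBD) made by in vitro transcription/translation (PURExpress), about 100-200 nM. Bound TF was detected with fluorescent anti-GST. Each ungapped 8-mer (which stands for itself and its reverse complement) is scored by the PBM enrichment score (E-score), a modified Wilcoxon-Mann-Whitney statistic from -0.5 to +0.5, computed with the Universal PBM Analysis Suite. Scale: above 0.35 generally sequence-specific binding.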

Chain of UniProt P0CE41 (P0CE41 whole entry): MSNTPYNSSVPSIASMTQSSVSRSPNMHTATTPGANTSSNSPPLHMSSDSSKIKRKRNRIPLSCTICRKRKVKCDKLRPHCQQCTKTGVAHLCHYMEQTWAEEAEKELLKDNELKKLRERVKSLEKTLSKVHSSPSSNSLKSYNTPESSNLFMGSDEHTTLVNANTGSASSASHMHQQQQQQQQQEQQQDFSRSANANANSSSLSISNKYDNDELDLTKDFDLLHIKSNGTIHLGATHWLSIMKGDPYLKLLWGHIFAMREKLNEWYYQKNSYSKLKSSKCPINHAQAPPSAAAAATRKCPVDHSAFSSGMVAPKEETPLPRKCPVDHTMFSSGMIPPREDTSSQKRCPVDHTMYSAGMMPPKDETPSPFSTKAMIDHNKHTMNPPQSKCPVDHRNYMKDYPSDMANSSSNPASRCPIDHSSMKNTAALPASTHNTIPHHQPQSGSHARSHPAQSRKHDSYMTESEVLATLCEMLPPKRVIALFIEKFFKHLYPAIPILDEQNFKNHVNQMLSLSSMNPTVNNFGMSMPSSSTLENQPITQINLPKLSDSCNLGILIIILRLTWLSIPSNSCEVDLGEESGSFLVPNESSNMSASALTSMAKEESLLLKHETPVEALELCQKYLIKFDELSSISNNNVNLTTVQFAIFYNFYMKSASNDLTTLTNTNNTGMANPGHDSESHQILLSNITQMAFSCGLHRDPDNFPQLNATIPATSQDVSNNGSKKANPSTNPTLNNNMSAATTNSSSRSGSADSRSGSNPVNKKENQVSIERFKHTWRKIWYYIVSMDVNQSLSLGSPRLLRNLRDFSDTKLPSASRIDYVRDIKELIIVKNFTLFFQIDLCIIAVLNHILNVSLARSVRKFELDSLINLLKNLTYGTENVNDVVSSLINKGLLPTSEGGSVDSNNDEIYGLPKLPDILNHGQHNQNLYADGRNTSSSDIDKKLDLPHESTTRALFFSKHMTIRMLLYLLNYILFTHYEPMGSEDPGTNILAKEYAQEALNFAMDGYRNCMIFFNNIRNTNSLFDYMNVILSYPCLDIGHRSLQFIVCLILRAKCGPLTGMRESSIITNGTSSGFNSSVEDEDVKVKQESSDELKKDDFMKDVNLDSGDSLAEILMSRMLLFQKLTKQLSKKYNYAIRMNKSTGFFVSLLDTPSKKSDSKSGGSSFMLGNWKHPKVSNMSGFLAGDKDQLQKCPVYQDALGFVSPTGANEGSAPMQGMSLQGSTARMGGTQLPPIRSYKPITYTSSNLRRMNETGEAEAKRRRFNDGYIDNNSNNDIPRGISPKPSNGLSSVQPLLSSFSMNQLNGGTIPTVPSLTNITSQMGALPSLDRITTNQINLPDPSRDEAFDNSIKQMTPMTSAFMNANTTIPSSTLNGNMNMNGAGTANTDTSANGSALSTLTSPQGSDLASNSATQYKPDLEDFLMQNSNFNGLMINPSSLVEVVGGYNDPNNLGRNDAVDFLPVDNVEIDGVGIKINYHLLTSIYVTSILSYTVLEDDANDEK

Row | Sequence | PBM E-score
1 | GTCCGTTA | 0.444
2 | GGATCGGA | 0.384
3 | CAATCCGG | 0.375
4 | TCAGCAAA | -0.157
5 | AGCGGCGG | 0.291
6 | GAAGCATC | -0.0716
7 | AGGCGGTA | -0.131
8 | CAAGTTCC | 0.124
9 | AAGGCCCG | 0.196
10 | ACCGGCGA | 0.39
11 | GGGTCGTA | 0.0749
12 | CAACGCCG | 0.264
13 | GTGTGTGA | -0.201
14 | GTTATCGA | 0.165
15 | GCGACCGA | 0.253
16 | CCTCGGCG | 0.37
17 | TAGCTTAA | -0.135
18 | ACCGGGGG | 0.379
19 | TGCGAGAA | -0.143
20 | ATCCCAAC | -0.239
21 | AACCCTCA | -0.135
22 | CGGTTTCA | 0.263
23 | AAAGGTGG | -0.156
24 | AACGGTCG | 0.23
25 | GGAAATAA | 0.413
26 | ATTTCCCC | 0.181

Row | Sequence | PBM E-score
27 | GCCCGGCC | 0.329
28 | ACCAGGAT | 0.0532
29 | CTTCCGTA | 0.262
30 | AACGGACC | 0.327
31 | AGCCGGAG | 0.404
32 | ATTCCGTA | 0.259
33 | AATCCCCC | 0.133
34 | GCTCGGAA | 0.335
35 | TACCCCTA | -0.146
36 | GGCCGGAC | 0.398
37 | ATTCCGCC | 0.295
38 | CCACTGCG | -0.0793
39 | ACCCCGAA | 0.377
40 | GAGACGCC | 0.0301
41 | GACATCCA | -0.175
42 | ACGGCCAA | 0.166
43 | ATGCACAT | -0.225
44 | ACTCCGAG | 0.401
45 | GCGGGAAC | 0.212
46 | ATCACCTG | -0.158
47 | CTCGAAGA | -0.152
48 | AAAGCGGG | -0.0186
49 | CGGAGAAG | 0.378
50 | ACCGAAAC | 0.323
51 | CCGATAAG | 0.431
52 | CTTCGAAA | -0.279

Row | Sequence | PBM E-score
53 | GGGCTTTA | 0.132
54 | AGTCCGGG | 0.393
55 | ATTCTCCC | 0.0268
56 | ATCTAAAA | -0.105
57 | GACCGGGC | 0.331
58 | CCCGGGAG | 0.299
59 | CGGACGAC | 0.371
60 | TCGGACCA | 0.381
61 | ACTCGGAG | 0.305
62 | ACGATACG | -0.263
63 | CCCGGGCC | 0.387
64 | AAGGCCGC | 0.135
65 | CCGCCGTC | 0.151
66 | ATCAACAC | -0.154
67 | CCTGAGTC | -0.0525
68 | ATTTCCGG | 0.459
69 | ATTACCGG | 0.434
70 | CTGGAGGC | -0.096
71 | CGGGGCCC | 0.258
72 | ACCCGGGA | 0.328
73 | GCCGTTAA | 0.346
74 | CGGCGATA | 0.472
75 | ATCAGTAG | -0.276
76 | AATCCGGG | 0.409
77 | AATGTCCT | -0.144
78 | GAGAATGA | -0.137

Row | Sequence | PBM E-score
79 | ACTACGGA | 0.238
80 | ACCGGTAA | 0.406
81 | AGTGAGTC | -0.18
82 | GATGAGGC | -0.0801
83 | CACCGAAC | 0.194
84 | CAATCGGG | 0.205
85 | ATCTGCAA | -0.287
86 | CCTTTGGA | -0.215
87 | AAAGTGCT | -0.21
88 | ACCGGGCG | 0.385
89 | AACCCCCG | 0.262
90 | CGGGTGAG | 0.201
91 | AAAAACTC | 0.0741
92 | CGACCTTC | 0.0839
93 | CGGAAAAG | 0.343
94 | GAGGGGTA | 0.0493
95 | CTAAGAGC | -0.0334
96 | GCGCCGGA | 0.368
97 | ATACGGAT | 0.204
98 | GCCGATGA | 0.373
99 | AGGATATA | 0.0407
100 | TAGGCTAA | -0.138
101 | ATTCCCGA | 0.395
102 | TACGGACA | 0.291
103 | ATCGGGCG | 0.36
104 | CGGTTAAC | 0.203

Row | Sequence | PBM E-score
105 | GGCCCGTA | 0.281
106 | GGCTCTAC | 0.0591
107 | AGCCCTTG | -0.311
108 | ACCCCGAC | 0.308
109 | GAAACCTC | -0.00121
110 | AACGGACG | 0.305
111 | CCGATCCG | 0.438
112 | AACGGTAA | 0.186
113 | CGTTGCAC | 0.065
114 | AACGTTGT | -0.162
115 | GGCCGGCC | 0.367
116 | AAATGAAT | -0.213
117 | CCAACTGA | -0.324
118 | CCCGGGGC | 0.33
119 | AGGCGGCC | 0.0302
120 | CCTTGTCA | -0.311
121 | ACGGTGGA | -0.062
122 | CGGCGCCG | 0.406
123 | CCGAGCGC | 0.384
124 | AGTATGTA | -0.162
125 | ATACGTTA | -0.106
126 | ACGTTATC | 0.17
127 | ATGATCCC | 0.0807
128 | AAGCTGCC | 0.0235
129 | ACAGCGCT | -0.0282
130 | AAAACAAA | 0.043

Row | Sequence | PBM E-score
131 | GCCCGGGA | 0.316
132 | GCCGAGCA | 0.236
133 | ACGCGAAA | -0.00838
134 | CACGATAG | -0.138
135 | ACTCCGTG | 0.292
136 | GCGGACAA | 0.304
137 | AGGCGGAA | 0.0183
138 | CGGGCATA | 0.386
139 | TGCGGACA | 0.22
140 | CCACCGGC | 0.233
141 | GCCGGCGA | 0.364
142 | AATATCCG | 0.414
143 | ATGCGTAA | -0.0748
144 | AACTCCGA | 0.474
145 | AGCGATAG | 0.119
146 | GGGTGTTA | 0.0847
147 | CACGGACA | 0.312
148 | ACAGTGGA | -0.0195
149 | ACTGCTAG | -0.267
150 | ACCCGGGT | 0.393
151 | CGTACGAC | -0.0847
152 | AGGAGATC | -0.098
153 | AACCGGCA | 0.158
154 | AACCGATG | 0.193
155 | AACAGATC | -0.0165
156 | ACTGATAG | -0.267

Row | Sequence | PBM E-score
157 | CGGTATTC | 0.304
158 | CTCCAAAC | -0.124
159 | ACCCCGGA | 0.37
160 | AACAAAGC | -0.0164
161 | GCATAGGA | -0.136
162 | GTGGATCA | -0.21
163 | ACGAACAT | 0.0579
164 | CCGTCTCC | 0.126
165 | GCGACAGC | 0.0479
166 | TCTTGTCA | -0.139
167 | CGCGGGCA | 0.256
168 | CCAGCGTC | 0.0197
169 | ATCGGGTC | 0.343
170 | AGAGGGGA | -0.0354
171 | ACGACCGG | 0.292
172 | GCGGAAAA | 0.286
173 | AGATAGCC | 0.0418
174 | AATATCGC | 0.314
175 | AGTAGCCC | 0.0495
176 | TCGTTCAA | -0.246
